Assay outcomes (PubChem)
Pf growth 48h: inhibits P. falciparum growth in the first generation, 48 h; Potency, µM (top dose mostly 28.7 µM), inactives show top-dose activity change, negative = inhibition, hits mostly inhibitors; P. falciparum luciferase growth in erythrocytes, 48 h; actives 5.9% (n = 310,000); AID 504832
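Luminescence readout; reporter = integrated firefly luciferase in P. falciparum. RBC culture at 2% hematocrit, 0.1% parasitemia final, 37 C/5% CO2; decreased signal taken as growth inhibition.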
Pf growth 96h: P. falciparum growth inhibition at 96 hour, primary screen for plastid delayed-death inhibitors; P. falciparum luciferase reporter growth, 96 h; Potency, µM (highest dose often 28.7 µM), without a hit: top-dose activity change, negative = inhibition, hits mostly inhibitors; actives 6.9% (n = 320,000); AID 504834
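Compounds incubated with erythrocytes infected by luciferase-expressing P. falciparum (2% hematocrit, 0.05% parasitemia final) for 96 hours, 37 C in 5% CO2. Growth inhibition scored as decreased luciferase luminescence.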
HCV inh: HCV inhibition | Huh7.5.1 HCVcc-Cre infection, luciferase reporter, 44 h | Potency, µM (highest dose often 41.8 µM), without a hit: top-dose activity change, negative = inhibition, hits mostly inhibitors | actives 3.4% (n = 340,000)
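After 44 h co-culture of compound, cells and HCVcc-Cre (~0.5 moi), substrate is added for 15 min at room temperature and luciferase measured over 15 sec. Cells were seeded at 1,000/well and pre-cultured 4 h.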
AMA1-RON2 inh: inhibitors of Plasmodium falciparum AMA1-RON2 interaction; AID 720542; Potency, µM (series often up to 58.2 µM), inactives show at the top dose activity change, negative = inhibition, most hits filed as inhibitors; AlphaScreen AMA1-biotinylated RON2 peptide binding; actives 0.2% (n = 360,000);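 note: 0% = vehicle wells and -100% = peptide control; nearly all actives have a fitted effect of over 45% in size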
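AMA1 (3D7) with his tag at 25 nM final met compounds first, then biotinylated RON2 peptide at 25 nM; detection used donor plus acceptor beads, 10 µg/mL apiece, read by AlphaScreen after 30 min at room temperature.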
* marks the source's active call; other numbers are inactive results; ? = inconclusive; . = no result given; ! = not confirmed by another sample; [ ] = dose if it differs, or a comment. Only some compounds are listed: those with a hit (about 11% of all), similar ones and a draw of the others. Calls come from the whole dose curve; as a rule, active = well fitted curve in the direction sought with a large enough effect; inconclusive = small, poorly fitted or top-dose-only effect, or another doubt; inactive = no such curve, though single readings can be large; an effect the other way counts as inactive or inconclusive. Unless noted, % is set by controls: 0 for no effect and ±100 for the full control effect; potency is the fitted concentration of half-maximal effect.

SMILES	Pf growth 48h	Pf growth 96h	HCV inh	AMA1-RON2 inh
CCOc1cccc(C(=O)Nc2cccc(C(C)=O)c2)c1	120%	3.3µM*	-30%	12%
CCN1C[C@@H]2[C@@H]3C(=O)N(Cc4ccccc4)C(=O)[C@@H]3[C@](CC)(C1=O)N2C(=O)c1ccc(F)cc1	.	.	18%	1%
O=C(Nc1cccnc1)c1cccc(S(=O)(=O)N2CCc3ccccc32)c1	10µM*	3.3µM*	?	14%
O=C(OCc1ccccc1)N1CCCC1/C=C/CN1CCOCC1 (stereo not given)	23%	3%	12%	13%
O=C(CSc1nc2ccc(Cl)cc2[nH]1)NCc1ccco1	18%	?	-10%	0%
COc1cc2ccccc2cc1C(=O)Nc1ccc(N2CCN(C(=O)C(C)C)CC2)cc1	12µM*	15µM*	10µM*	-1%
COCCCN(C(C)=O)c1nc(-c2ccccc2)cs1	72%	?	13µM*	?
O=C1/C(=C/c2ccc(N3CCOCC3)o2)SC(=Nc2ccccc2)N1CCc1c[nH]c2ccccc12	9.3µM*	1.7µM*	3.2µM*	-23%
O=Cc1cc([N+](=O)[O-])ccc1N1CCN(Cc2ccc3c(c2)OCO3)CC1	3%	-5%	?	-19%
O=[N+]([O-])c1cccnc1Oc1ccc(C2SCCS2)cc1	4.7µM*	10µM*	1%	-17%
CC1(C(=O)NCCCN2CCCC2=O)CCN1CCc1ccccc1 (stereo not given)	.	.	.	9%
COc1ccc(/C=N/NC(=O)c2cc3c(OC)ccc(OC)c3[nH]2)cc1O	3.7µM*	?	?	-2%
COc1cccc(CCN2CCC(CNS(=O)(=O)c3cc(-c4cc(C)no4)ccc3C)CC2)c1	?	?	13µM*	-17%
COc1cc(NC(=S)NCCCN2CCOCC2)cc(OC)c1	14%	54%	-3%	9%
CN(Cc1cccc2ccccc12)C(=O)c1cc(COc2c(F)cccc2F)on1	6%	?	-15%	4%
Cc1coc2c(C)c3oc(=O)c(CCC(=O)NCCCN4CCOCC4)c(C)c3cc12	?	?	?	-5%
CCCC(=O)C1=C(O)C(C(=O)OC)C(C)(C)CC1=Nc1ccccc1 (stereo not given)	4.1µM*	-4%	-22%	26%
Cc1cc(C)n2nc(C(=O)NNC(=O)c3ccccc3)nc2n1	-23%	3%	28%	93%
C=CCc1cccc(/C=C/c2cc(=O)c3ccccc3[nH]2)c1O	0.13µM*	0%	8%	-2%
Cc1c(Cl)cccc1NC(=S)N1CCCCCC1	0%	?	7%	0%
COc1ccc(-c2nnc(SCC(=O)Nc3ccc(C)cc3)n2C)cc1	-12%	5.2µM*	-14%	-1%
CS(=O)(=O)N(CC(=O)NCCSC1CCCCC1)c1ccc2c(c1)OCO2	5.2µM*	-17%	11%	0%
Cc1ccc(CNC(=O)CCC2CCCN(Cc3cccc4c3OCO4)C2)o1 (stereo not given)	-7%	0%	7%	-6%
Cc1ccc(C)n1NC(=O)c1ccccc1O	?	9.3µM*	0%	31%
CCN(CC)CCCNC(=O)CNC(=O)c1nn(-c2ccc(OC)cc2OC)c(=O)c2ccccc12	.	.	.	30%
SMILES	Pf growth 48h	Pf growth 96h	HCV inh	AMA1-RON2 inh
CCC(C)NS(=O)(=O)c1ccc(-c2csnn2)s1 (stereo not given)	.	22%	10%	-12%
CCC1Sc2ccc(S(=O)(=O)CCC(=O)Nc3ccc(C(=O)OC)cc3)cc2NC1=O (stereo not given)	19%	-3%	3%	-14%
CCN(CC(=O)NC(C)(C)C)C(=O)CCl	12µM*	?	?	4%
CC1Cc2ccccc2N1C(=O)Cn1cnc2ccccc21 (stereo not given)	-22%[5.75 µM]	-33%[5.75 µM]	?	0%
Cc1cc(C(=O)Nc2ccc(N3CCOCC3)c3nonc23)ccc1[N+](=O)[O-]	-13%	19%	-27%	-3%
CCOC(=O)[C@H]1[C@H]2COc3cc(OC)ccc3[C@@H]2N2C(=O)N(c3ccc(Cl)cc3)C(=O)[C@@]12C	-94%	5.2µM*	-22%	-16%
COc1cc2nc(N3CCN(C(=O)C4COc5ccccc5O4)CC3)nc(N)c2cc1OC (stereo not given)	4.7µM*	3.7µM*	?	-19%
Cc1cccc(C)c1-n1c(C)cc(/C=N/NC(=O)CSc2ncccn2)c1C	?	0%	-5%	-1%
CCNc1nc(-c2sc(NC(=O)C(C)(C)C)nc2C)c(-n2cc(-c3ccccc3)nn2)s1	.	.	.	-17%
NC(=O)[C@H]1CC2(CC(c3cccc(NC(=O)COc4ccc(Cl)cc4)c3)=NO2)CN1C(=O)CC(c1ccccc1)c1ccccc1 (stereo not given in full)	?	?	-7%[8.37 µM]	-2%
CCN1CC2=C(OC(N)=C(C#N)C2c2cccs2)/C(=C/c2cccs2)C1 (stereo not given)	12µM*	54%	22µM*	-16%
COc1ccc(NC(=O)CSc2ccc(-c3sc(C)nc3C)nn2)cc1OC	?	13µM*	?	2%
COc1ccc(CSc2nncn2C)cc1[N+](=O)[O-]	20%	0%	10%	9%
O=C(Nc1ccc2c(c1)oc1ccccc12)c1ccc(Br)o1	.	-27%	18µM*	-4%
Cc1cccc(-c2cc3nc4c(c(NCc5ccco5)n3n2)CCCC4)c1	-11%	0%	7.1µM*	-8%
CCOC(=O)N1CCN(C(=O)CSCC(=O)Nc2nc(-c3ccc(Cl)s3)cs2)CC1	?	?	11µM*	-4%
Cc1ccc(NC(=O)/C(=C\c2cccnc2)NC(=O)c2ccco2)cc1	?	3.3µM*	16%	1%
O=C(/C=C/c1ccc(Br)o1)Nc1nnc(C2CC2)s1	24%	?	.	.
O=C(Nc1cccc(S(=O)(=O)N2CCCCC2)c1)c1c2c(nc3ccccc13)CCN(Cc1ccccc1)C2	2.9µM*	2.6µM*	?	-12%
C=CCNc1nc(NCCN2CCOCC2)nc(OC)n1	12%	-61%	-6%	4%
Cc1ccc(-n2c(C)cc(C(=O)OCC(=O)N(C)C3CCS(=O)(=O)C3)c2C)cc1 (stereo not given)	1.7µM*	42%	-5%	-1%
O=C(Nc1ccc2oc(-c3ccccc3)nc2c1)c1ccc2c(c1)OCCO2	8%	101%	10µM*	-1%
COc1cc2ccccc2cc1C(=O)Nc1cccnc1	112%	.	32µM*	-3%
Fc1cccc(Cl)c1/C=N/n1c(-c2cccnc2)n[nH]c1=S	0%	?	1%	20%
Cc1c(NS(=O)(=O)c2ccc3c(c2)OCCO3)cccc1-c1nc2cccnc2s1	-14%	?	13µM*	-7%
COc1ccc(NC(=O)CN(C)C(=O)c2cccc(S(=O)(=O)N3CCN(c4ccc(F)cc4)CC3)c2)cc1	.	.	13µM*	3%
